Experiment [1] in a line: qHTS assay to identify small molecule antagonists of the estrogen related receptor (ERR) signaling pathway from Tox21 library (AID 1224848). Also: nearly all actives have a fitted effect of over 50% in size. The essentials:
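Quantitative high-throughput format: ERR reporter cells (2,000/well) pre-incubated 6 h, treated 18 h at 37 C with compounds in DMSO alongside positive and negative controls, then read by ONE-Glo luminescence.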
(qHTS replaces the single test concentration by a dilution series.)

Experiment [2] is described as follows: qHTS assay to identify small molecule agonists of the estrogen related receptor (ERR) signaling pathway from Tox21 library (AID 1224849; calls by dose curve; also: nearly all actives have a fitted effect of over 15% in size). As to conditions: ERR reporter cell line, ONE-Glo luciferase, 18 h; at 92.4 µM (top of the series). The essentials:
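Quantitative HTS in agonist format: NTP ERR cell line, compounds transferred in DMSO after 6 h plating, 18 h incubation at 37 C, ONE-Glo luminescence endpoint.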

The nature of experiment [3]: qHTS RealTime-Glo MT Cell Viability Assay in HepG2 cells - 24 hour (AID 1224867). Also: nearly all actives have a fitted effect of over 50% in size. Also: potency is read from the fitted curve at half-maximal effect. The procedure, abridged: (§1)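 Real-time, nonlytic viability: 600 HepG2 cells/well mixed with NanoLuc enzyme plus prosubstrate; 5 h settle, compound (DMSO) added by pintool; luminescence monitored over 40 h at 37 C.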
The nature of experiment [4]: qHTS RealTime-Glo MT Cell Viability Assay in HEK293 cells - 32 hour (AID 1224868). Also: nearly all actives have a fitted effect of over 50% in size. Also: potency is read from the fitted curve at half-maximal effect. The essentials: (§2)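 Cells + reagent dispensed (600 cells/well, HEK293) → 5 h at 37 C/5% CO2 → 23 nL compound in DMSO pinned → 40 h at 37 C → luminescence read at 0, 8, 16, 24, 32, 40 h.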
A short description of experiment [5]: A CellTox Green Cytotoxicity Assay to monitor cytotoxicity in HEK293 cells - 0 hour (AID 1224869). Also: nearly all actives have a fitted effect of over 50% in size. The essentials:
(§3)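 Dead-cell fluorescence measured kinetically: asymmetric cyanine dye, HEK293, 600 cells/well, 5 h settle, 23 nL cpd/DMSO, 37 C, reads 0–40 h every 8 h.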

Experiment [6] is described as follows: qHTS RealTime-Glo MT Cell Viability Assay in HepG2 cells - 40 hour (AID 1224870). Also: nearly all actives have a fitted effect of over 50% in size. Also: potency is read from the fitted curve at half-maximal effect. The essentials: (§4)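 HepG2 cells (600/well) mixed with RealTime-Glo MT reagent, settled 5 h at 37 C/5% CO2 before compound addition. Nonlytic NanoLuc luminescence from viable-cell prosubstrate reduction read repeatedly during 40 h treatment at 37 C.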
Experiment [7] can be described thus: A CellTox Green Cytotoxicity Assay to monitor cytotoxicity in HEK293 cells - 40 hour (AID 1224871). Also: nearly all actives have a fitted effect of over 45% in size. Also: potency is read from the fitted curve at half-maximal effect. The essentials:
as §3

The nature of experiment [8]: qHTS RealTime-Glo MT Cell Viability Assay in HEK293 cells - 16 hour (AID 1224872). Also: nearly all actives have a fitted effect of over 50% in size. Also: potency is read from the fitted curve at half-maximal effect. The procedure, abridged:
as §2

Experiment [9] in a line: qHTS RealTime-Glo MT Cell Viability Assay in HepG2 cells - 8 hour (AID 1224873). Also: nearly all actives have a fitted effect of over 55% in size. Also: potency is read from the fitted curve at half-maximal effect. The essentials: as §4
Experiment [10] can be described thus: qHTS RealTime-Glo MT Cell Viability Assay in HEK293 cells - 40 hour (AID 1224874). Also: nearly all actives have a fitted effect of over 50% in size. Also: potency is read from the fitted curve at half-maximal effect. The following applies: RealTime-Glo luminescence; max response: stronger effect = lower value. The essentials: (§5)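 600 HEK293 cells per well, dispensed already mixed with RealTime-Glo MT reagents. Compound dosing came 5 h later. The same wells were read for luminescence at 0, 8, 16, 24, 32 and 40 h of exposure at 37 C.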

The nature of experiment [11]: A CellTox Green Cytotoxicity Assay to monitor cytotoxicity in HEK293 cells - 24 hour (AID 1224875). Also: nearly all actives have a fitted effect of over 45% in size. Also: potency is read from the fitted curve at half-maximal effect. The essentials:
as §3

Experiment [12] in a line: qHTS RealTime-Glo MT Cell Viability Assay in HepG2 cells - 32 hour (AID 1224877). Also: nearly all actives have a fitted effect of over 55% in size. Also: potency is read from the fitted curve at half-maximal effect. The procedure, abridged: as §1
A short description of experiment [13]: A CellTox Green Cytotoxicity Assay to monitor cytotoxicity in HepG2 cells - 24 hour (AID 1224878). Also: nearly all actives have a fitted effect of over 45% in size. Also: potency is read from the fitted curve at half-maximal effect. The essentials:
(§6)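 First, HepG2 cells (600/well) mixed with reagent were plated; second, after 5 h at 37 C they received compounds via pintool; third, fluorescence was measured at 0 h through 40 h at 8 h intervals.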

Experiment [14] can be described thus: A CellTox Green Cytotoxicity Assay to monitor cytotoxicity in HepG2 cells - 40 hour (AID 1224879). Also: nearly all actives have a fitted effect of over 40% in size. Also: potency is read from the fitted curve at half-maximal effect. The essentials:
as §6

Experiment [15] in a line: qHTS assay to identify small molecule agonists of the hypoxia (HIF-1) signaling pathway - cell viability counter screen (AID 1224844; calls by dose curve; also: nearly all actives have a fitted effect of over 50% in size). The procedure, abridged: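 Viability counter screen: HRE-bla ME-180 cells plated 5 hrs before compound addition, treated 17 hrs at 37C and 5% CO2, then CellTiter-Glo added after the FRET reporter read; luminescence after 30 min.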
Experiment [16] in a line: qHTS assay to identify small molecule agonists of H2AX - cell viability counter screen (AID 1224847; calls by dose curve; also: nearly all actives have a fitted effect of over 30% in size; also: potency is read from the fitted curve at half-maximal effect). The procedure, abridged: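 Cytotoxicity counter screen in wild-type CHO-K1 cells: a 3 hr compound treatment at 37C across 15 concentrations, followed by CellTiter-Glo luminescence to gauge viable cells.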
Experiment [17] can be described thus: qHTS RealTime-Glo MT Cell Viability Assay in HEK293 cells - 0 hour (AID 1224880). Also: top concentration of the series differs between compounds; nearly all actives have a fitted effect of over 45% in size. The essentials:
as §5

Experiment [18] can be described thus: qHTS assay to identify small molecule agonists of the hypoxia (HIF-1) signaling pathway (AID 1224846; active = well fitted activation curve with a large enough effect in the signal ratio in the repeat runs, not every such curve was filed as active; the % refers to the signal ratio). The procedure, abridged: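 Agonist mode reporter screen. ME-180 cells stably expressing bla under HRE control received test compounds in DMSO for 17 hrs (37C, 5% CO2), and beta-lactamase activity was then detected with the CCF4-AM FRET substrate.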
Experiment [19] can be described thus: A CellTox Green Cytotoxicity Assay to monitor cytotoxicity in HepG2 cells - 16 hour (AID 1224876). Also: nearly all actives have a fitted effect of over 45% in size. The procedure, abridged: as §6

From PubChem BioAssay (Tox21) come the findings set out here.

“And” between values parts separate entries of the source, which are not always exact repeats. Equal values may be shown once. Results filed as inconclusive are left out. A structure can be active in one record and inactive in another. The source made the active and inactive calls. Unless noted, calls follow the shape of the dose curve; as a rule, active = well fitted curve in the direction sought with a large enough effect in the repeat runs; inconclusive = weak or mixed curves; inactive = no such curve, though single readings can be large; an effect the other way counts as inactive or inconclusive.
% is scaled to controls: 0 for no effect and ±100 for the full control effect.

As for `CN(C)c1ccc(N=O)cc1`, the Potency result in experiment [1] and in [5] was “inactive” in each case. In experiment [2], the activity change, positive = activation was -55.7% (active) and -48.2% (active). Moreover, the Potency in experiment [3] was 55.1 µM (active) and 38.9 µM (active); in experiment [4] it was 15.5 µM (active) and 21.9 µM (active); in experiment [6] it was 34.7 µM (active); in experiment [7], 11 µM (active) and 19.5 µM (active); in experiment [8] it was 15.5 µM (active) and 21.9 µM (active); in [9] it was 49.1 µM (active) and 24.5 µM (active). The Potency in experiment [10] is 13.8 µM (active) and 19.5 µM (active); in [11], 13.8 µM (active) and 19.5 µM (active); in experiment [12], 34.7 µM (active); in experiment [13], 49.1 µM (active); in [14], 34.8 µM (active) and 12.3 µM (active).
With `CC(C)[C@@H](C(=O)O[C@@H](C#N)c1cccc(Oc2ccccc2)c1)c1ccc(Cl)cc1`, the Potency entry in experiment [15], in [3], in experiment [6], in experiment [7], in experiment [11] and in experiment [12] was “inactive” in each case. Besides, the Potency result in [13] and in experiment [14] was “inactive” each time. Also, the Potency is 16.2 µM (active) in [16]; 24.9 µM (active) in experiment [8]; 49.7 µM (active) and inactive in [9]. For the same compound, the call in [17] was inactive.
As to `CN(C)N`, the Potency entry in [15], in [16], in [3], in [4], in experiment [5] and in experiment [6] was “inactive” throughout. For the same compound, the Potency result in [8], in experiment [9] and in experiment [12] was “inactive” throughout. For the same compound, the compound was classed as inactive in experiment [18] and in experiment [17]. Also, in experiment [10], the max response is 6.16% (inactive).
Regarding `O=C(O)C(O)C(O)C(=O)O` (stereo not given), the Potency entry in [15], in [16], in experiment [3], in experiment [4], in experiment [5] and in experiment [6] was “inactive” each time. In addition, the Potency entry in [7], in experiment [8], in experiment [11], in experiment [19], in experiment [12] and in experiment [13] was “inactive” in each case. The Potency entry in experiment [14] is “inactive”. For the same compound, in [10], the max response was -0.119% (inactive). For the same compound, the result in [17] was inactive.
For the compound `C[N+]1(CCF)[C@@H]2CC[C@H]1CC(OC(=O)C(O)(c1ccccc1)c1ccccc1)C2` (stereo not given in full), the Potency result in [15], in [16], in experiment [3], in experiment [4], in experiment [6] and in experiment [7] was “inactive” throughout. In addition, the Potency result in [8], in [9], in experiment [11], in [19], in experiment [12] and in experiment [13] was “inactive” each time. Moreover, the Potency result in experiment [14] was “inactive”. Further, the max response in experiment [10] was 2.19% (inactive). The compound was classed as inactive in [17].
In the case of `O=C(N/N=C/c1ccc([N+](=O)[O-])o1)c1cc([N+](=O)[O-])cc([N+](=O)[O-])c1O`, the Potency result in experiment [15], in experiment [16], in experiment [3], in experiment [4], in [5] and in [6] was “inactive” in each case. Besides, the Potency entry in experiment [7], in experiment [8], in experiment [9], in experiment [11], in experiment [12] and in experiment [13] was “inactive” each time. For the same compound, the Potency entry in experiment [14] was “inactive”. Besides, the max response in [10] was 8.45% (inactive). In addition, the call in experiment [17] was inactive.
As to `NCCc1cc(O)c(O)cc1O`, the Potency entry in experiment [15], in experiment [16], in [3], in [4], in experiment [5] and in [6] was “inactive” each time. Besides, the Potency result in experiment [7], in experiment [8], in experiment [9], in experiment [11], in experiment [19] and in experiment [12] was “inactive” throughout. Further, the Potency result in experiment [13] and in [14] was “inactive” throughout. The max response in experiment [10] is -1.21% (inactive). Moreover, the result in experiment [17] was inactive.
Regarding `CCCSP(=S)(OCC)Oc1ccc(SC)cc1` (stereo not given), the Potency entry in experiment [15], in experiment [16], in [1], in experiment [3], in experiment [4] and in experiment [5] was “inactive” throughout. The Potency result in experiment [6], in [7], in experiment [8], in experiment [9], in experiment [11] and in [19] was “inactive” in each case. The Potency result in [13] and in [14] was “inactive” in each case. Besides, the activity change, positive = activation in experiment [2] was 2.16% (inactive). For the same compound, the max response in [10] was 3.34% (inactive). Besides, the result in experiment [17] was inactive.
Turning to `C#C[C@]1(O)CC[C@H]2[C@@H]3CCC4=CC(=O)CCC4=C3C=C[C@@]21CC`, the Potency entry in experiment [15], in [6], in [7], in experiment [9], in experiment [11] and in experiment [12] was “inactive” each time. Further, the Potency entry in [13] and in experiment [14] was “inactive” throughout. For the same compound, the compound was called inactive in experiment [18] and in experiment [17]. Besides, the Potency in experiment [16] is 34.8 µM (active).
In the case of `CCC1(CC)C(=O)NC(=O)NC1=O`, the Potency entry in [15], in experiment [16], in experiment [3], in experiment [4], in [5] and in experiment [6] was “inactive” throughout. Also, the Potency entry in experiment [7], in experiment [8], in [9] and in experiment [11] was “inactive” each time. Besides, the compound was classed as inactive in experiment [18] and in experiment [17]. The max response in [10] is 0.988% (inactive).
